# USP10 block: human USP10 deubiquitinase inhibition | 1.1% of 47,000 active | inhibition, % at 20 µM | AID 1645856 | Q14694 | purified USP10, Ub-rhodamine fluorescence, 60 min
# UCHL1 block: inhibitors of human UCHL1 deubiquitinase; P09936; purified UCHL1, Ub-rhodamine cleavage fluorescence; inhibition, % at 20 µM; 0.2% of 47,000 active
# USP17 inh: blocks human USP17 ubiquitin-rhodamine cleavage | purified USP17, Ub-rhodamine cleavage fluorescence, 3 h | AID 1645855 | inhibition, % at 50 µM | 6.5% of 47,000 active | A8MUK1
# USP7 block: blocks human USP7 ubiquitin-rhodamine cleavage; Q93009; purified USP7, Ub-rhodamine cleavage fluorescence; inhibition, % at 20 µM; 0.3% of 47,000 active
# USP8 inh: blocks human USP8 ubiquitin-rhodamine cleavage; AID 1645853; purified USP8, Ub-rhodamine cleavage fluorescence, 30 min; inhibition, % at 20 µM; 4.2% of 47,000 active
# USP30 inh: inhibitors of human USP30 deubiquitinase; Q70CQ3; purified USP30, Ub-rhodamine cleavage fluorescence; inhibition, % at 25 µM; 5.3% of 47,000 active
# * marks the source's active call; other numbers are inactive results; nt = not tested or not shown. This is a sample that favours compounds with a hit; in the whole collection about 13% have one here. Rule as the data show it: active = inhibition above about 30%; inactive = the rest.
SMILES,USP10 block,UCHL1 block,USP17 inh,USP7 block,USP8 inh,USP30 inh
Cc1ccc(CC(=O)Nc2nnc(C3CC(=O)N(c4cc(C)cc(C)c4)C3)s2)cc1 (configuration not stated),4,-2,-5,0,-4,-11
Cc1ccc(-c2csc3ncnc(NCCCN4CCOCC4)c23)cc1,-9,1,0,-10,2,14
Cc1ccc(NC(=O)c2cc(C(F)(F)F)n(C)n2)c(Cl)c1,-1,1,9,1,3,nt
CCOc1ccc(NC(=O)CC2N=C(N3CCN(c4ccccc4F)CC3)NC2=O)cc1 (configuration not stated),4,0,13,0,3,35*
Cc1ccc(CNC(=O)Cn2c(=O)cc(-c3nc(C)no3)c3ccccc32)cc1,4,1,42*,2,6,-7
O=C(Nc1ccccc1F)NC1CCN(c2ccccc2)C1=O (configuration not stated),1,0,10,3,0,12
Cc1ccc(C2CC(=O)c3cnc(NC(=O)c4ccc(Cl)cc4)nc3C2)cc1 (configuration not stated),7,2,16,-138,10,43*
CC(C)C(=O)N1CCc2cc(-c3csc(NC(=O)C4CCCC4)n3)ccc21,-6,-8,6,-7,5,-16
Cc1cc(C)cc(NC(=O)CCn2nc(C)c(S(=O)(=O)N3CCOCC3)c2C)c1,2,-2,-20,-2,-30,-9
COc1ccc([N+](=O)[O-])cc1NC(=O)C(C)OC(=O)CSc1ccc2ccccc2c1 (configuration not stated),3,3,0,-8,-84,14
O=C(NC1CCCC1)C(c1ccc(Cl)cc1)N(Cc1ccccc1F)C(=O)c1ccco1 (configuration not stated),1,2,19,6,26,37*
Cc1sc(-c2cccnc2)nc1OC(=O)c1ccc(Cl)c(Cl)c1,5,-4,38*,-54,-26,62*
COc1ccc(CN2CCC(NC(=O)C3CCC3)C2)cn1 (configuration not stated),-8,-7,-8,-3,-5,-15
Cc1cnn(CC2CCCCN2C(=O)CCc2c(C)nc[nH]c2=O)c1 (configuration not stated),1,-5,-6,7,-1,10
Cc1ccc2nc(-c3ccccc3O)c(NCCc3ccccc3)n2c1,7,1,16,-8,80*,-12
CCN1C(=O)COc2ccc(-c3noc(-c4cnccn4)n3)cc21,-4,-2,nt,-2,-6,-28
Cc1ccc(C)c(Cn2nnc3c(=O)[nH]c(C4CCN(S(=O)(=O)c5ccc(S(=O)(=O)NC6CCCC6)cc5)CC4)nc32)c1,30,2,-8,15,-18,-1
Cc1noc(-c2cc3c(ccc4ccccc43)oc2=O)n1,-4,-7,42*,-9,-11,-16
Cc1ccc(Nc2nc3c(S(=O)(=O)c4ccc(C)c(C)c4)nnn3c3ccccc23)cc1C,12,2,24,10,53*,25
O=C1CC(C(=O)Nc2ccccc2Cl)n2nc(-c3ccccc3)cc2N1 (configuration not stated),4,0,72*,8,31*,27
CN(Cc1ccccc1)S(=O)(=O)c1ccc2[nH]c(=O)[nH]c2c1,4,23,37*,4,3,26
Cc1ccc(N(C)C(=O)c2nc(C)n(C3CCN(S(C)(=O)=O)CC3)c2C)cc1,-2,-4,-24,-6,-6,-105
O=C(COc1ccc(C(=O)c2ccccc2)cc1)Nc1cccnc1,-2,-2,-26,-2,-8,-22
COc1cc(OC)cc(-n2c(=O)c3sccc3n(CC(=O)c3ccc(Cl)cc3)c2=O)c1,9,0,35*,5,-1,30*
O=C(COc1ccc(C2CCCCC2)cc1)Nc1ccc(-c2nn3cnnc3s2)cc1,35*,1,72*,8,33*,66*
SMILES,USP10 block,UCHL1 block,USP17 inh,USP7 block,USP8 inh,USP30 inh
O=C(NCC1CCCO1)c1n[nH]c2c1CCCCCC2 (configuration not stated),0,3,3,1,-7,20
Cc1cc(=O)n(CC(=O)NCc2ccc(F)cc2)c(-c2ccccc2)n1,1,4,4,-32,0,39*
CCC(C)(C)C1CCC2(CC1)N=C(N)Nc1nc3ccccc3n12 (configuration not stated),2,4,11,6,4,69*
Cc1nc2c(c(=O)n1CC(=O)Nc1ccccc1)CCCC2,0,0,10,3,8,21
COc1ccc(CC(NC(C)=O)C(=O)NC2CCN(c3nnnn3-c3ccccc3)CC2)c(OC)c1 (configuration not stated),0,-1,1,0,-1,0
CCOc1ccc(NC(=O)COc2ccc(F)cc2)c2cccnc12,-2,0,5,-4,17,-8
Cc1nc(N2CCCC2)ncc1C(=O)Nc1ccc(F)c(F)c1,4,0,0,-2,5,53*
CC(C)(NC(=O)Cc1ccccc1)c1nc2c(c(C(N)=O)n1)OCO2,0,1,7,nt,-1,11
COc1ccc(NC(=O)C2CC(=O)Nc3c(-c4ccc(Cl)cc4)cnn32)c(OC)c1 (configuration not stated),4,-2,60*,-3,1,-1
COc1ccccc1CC(=O)NC[C@H]1C[C@@]2(C)[C@@H](O)CCCC[C@H]2N1C(C)=O,0,-1,-15,-1,-9,-14
COc1cc2[nH]c3c(N4CCC(C(N)=O)(N5CCCCC5)CC4)ncnc3c2cc1OC,9,12,11,12,12,30*
CC(C)c1nc2sc3c(N(CCO)CCO)ncnc3c2c2c1COC(C)(C)C2,-6,3,10,0,5,60*
O=C(NCC(c1cccnc1)N1CCc2ccccc2C1)c1ccc(F)cc1 (configuration not stated),-4,-2,-7,-5,9,-43
COc1ccc(-n2c(N(C)C)nc3cc(C(=O)NC4CC4)sc32)cc1,2,4,4,0,0,-5
Cc1ccc2nc(NC(=O)CN3CCC(C(N)=O)CC3)sc2c1,0,1,6,3,1,19
COC(=O)c1ccc(N2CCN(C(=O)c3ccccc3)CC2)c(NC(=O)COc2ccccc2Cl)c1,8,7,39*,6,7,33*
Cc1ccc(S(=O)(=O)N2CCOC3(COc4ccccc4N(C)C3)C2)cc1 (configuration not stated),6,2,2,2,-3,-6
Cc1cccc(C(=O)NC(Cc2ccccc2)c2nc3ccccc3n2C)c1 (configuration not stated),3,1,nt,6,16,45*
